Bioassay records: PubChem, several laboratories
Most compounds without a hit are left out; they make up all but 1.5% or so of the library.
GLD-1 RNA inh: GLD-1-TGE RNA interaction inhibition (C. elegans). inhibition, % at 5.96 µM. hit rate 0.44% among 320,000. purified GLD-1 + fluorescein TGE RNA, fluorescence polarization. Q17339;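 active = percent inhibition above a per-plate cutoff, the plate mean of test compounds plus 3 SD, cut at about 30% in these data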;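 also: 0% = DMSO wells with GLD-1 and probe and 100% = wells lacking GLD-1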
BCLXL inh: blocks human Bcl-xL binding to Bim BH3 peptide | Q07817 | GST-Bcl-xL / FITC-Bim BH3 peptide fluorescence polarization | inhibition, % at 10.9 µM | hit rate 0.7% among 320,000;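 active = inhibition above the mean of all tested compounds plus 3 SD, cutoff set per campaign, cut at about 30% in these data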;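 also: 0% = DMSO wells and 100% = unlabeled Bim-BH3 peptide competitor; inhibitors lower millipolarization by displacing the labeled peptide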
IDE act: boosts human insulin-degrading enzyme activity in HEK cells; activation, % at 5.96 µM; P14735; AID 493087; hit rate 0.073% among 340,000; FAbeta-B cleavage, fluorescence polarization; 0% vehicle, 100% cell-free pure enzyme wells;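 active = activation above the mean of all tested compounds plus 3 SD, set per screening campaign, cut at about 17% in these data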
MCL1 BIM primary: inhibitors of human MCL1 binding to BIM-BH3 peptide; GST-MCL1 / FITC-Bim-BH3 fluorescence polarization; inhibition, % at 10.9 µM; hit rate 0.68% among 320,000;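 active = inhibition above the mean inhibition of all tested compounds plus 3 SD, set per campaign, cut at about 40% in these data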;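 also: 0% = DMSO wells and 100% = unlabeled Bim-BH3 peptide control; higher means more loss of mP so more displacement of Bim peptide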
Target sequence (Q07820 whole entry, looked up): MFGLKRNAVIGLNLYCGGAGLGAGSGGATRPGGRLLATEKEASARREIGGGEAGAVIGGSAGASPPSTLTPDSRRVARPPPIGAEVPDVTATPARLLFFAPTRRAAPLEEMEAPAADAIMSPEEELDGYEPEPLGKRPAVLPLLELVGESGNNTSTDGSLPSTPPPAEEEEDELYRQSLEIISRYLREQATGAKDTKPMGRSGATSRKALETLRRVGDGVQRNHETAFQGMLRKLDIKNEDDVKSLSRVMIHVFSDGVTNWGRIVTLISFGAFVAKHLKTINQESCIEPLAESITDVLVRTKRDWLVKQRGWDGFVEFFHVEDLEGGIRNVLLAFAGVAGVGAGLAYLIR
IDE inh: inhibits human insulin-degrading enzyme in HEK cells | P14735 | FAbetaB cleavage, fluorescence polarization | inhibition, % at 5.59 µM | hit rate 0.41% among 320,000 | AID 434962;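 active = percent inhibition above the average of all tested compounds plus 3 SD, set per screening campaign, cut at about 16% in these data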;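 also: IDE supplied by intact live HEK cells; FP after avidin binding of uncleaved biotin substrate so inhibition keeps polarization high; 0% = DMSO wells and 100% = 60 µM reference IDE inhibitor Ii1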
MEX-5 binding: C. elegans MEX-5 TCR-2 RNA binding activity. Q9XUB2. MEX-5/FITC-TCR2 RNA binding, fluorescence polarization; active compounds read low. activity score (negative = inhibition of binding), % at 10 µM. hit rate 0.38% among 300,000;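 active = inhibition past about -25% in most replicates, and total fluorescence under double the plate's negative control median, limit read from the data; inconclusive = replicates evenly split on the limit, or fluorescence at least double controls; inactive = too little inhibition in most replicates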;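 also: 0% = DMSO and -100% = 5 µM competing unlabeled TCR2 RNA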
The depositor's hits bear a star; ? = inconclusive; · = no result given.

SMILES	GLD-1 RNA inh	BCLXL inh	IDE act	MCL1 BIM primary	IDE inh	MEX-5 binding
O=c1onc(-c2cccnc2)n1-c1ccccc1F	3.1	3.8	4.7	-2.9	2.4	-1.0
O=C(O)c1ccc(/C=N/NC(=O)c2ccc(CN3c4cccc5cccc(c45)S3(=O)=O)cc2)cc1	-2.0	9.4	6.0	3.9	5.1	-7.3
CCN(CC)C(=O)[C@H]1CC(CC(=O)NCc2ccco2)C(=O)N2CCc3c([nH]c4ccc(OC)cc34)[C@]12C (stereo not given in full)	·	·	0.3	·	·	·
Cc1ccc(NC(=O)N2CCc3ccccc3C2)c(C)c1	7.3	-4.6	-1.9	-4.6	6.5	-1.4
Oc1c(Br)cc(Br)c(/C=N/n2c(-c3ccccc3)n[nH]c2=S)c1Br	1.6	1.4	-0.3	30.4	2.8	-37.4*
CN(C)c1ccc(/C=C/C=C2/SC(=S)N(c3ccccc3)C2=O)cc1	-25.1	36.1*	-3.7	22.4	10.8	-0.3
COc1ccc(/C=C2\SC(=S)N(c3cccnc3)C2=O)cc1	0.6	-0.1	0.4	4.8	-0.9	-6.2
Cn1c(=O)c(NC2CCCCC2)c2c3c(cccc31)C(=O)c1ccccc1-2	·	·	-95.3	·	·	·
Cc1nnc(NC(=O)c2sc3nc(-c4cccs4)cc(C(F)(F)F)c3c2N)s1	-37.0	21.4	-27.3	7.7	19.1*	-4.8
CCN(CC)c1ccc(/C=C/c2cc(-c3ccccc3)c3ccccc3n2)cc1	-140.6	30.4*	-5.7	30.8	5.4	3.1
CCOC(=O)c1nnn(CC(=O)Nc2ccccc2)c1C(=O)OCC	6.7	0.0	-2.2	-2.1	1.7	-0.8
COc1cc(Cl)c(C)cc1NC(=O)COC(=O)C1=COCCO1	5.6	3.4	4.6	3.5	4.9	-1.6
COc1ccccc1N1CCN(C(=O)CCC(=O)N2CCN(c3ccc(F)cc3)CC2)CC1	-5.2	-1.5	-4.9	-10.6	6.7	-1.2
Cc1cc(O)cc2c1C(=O)/C(=C/c1ccco1)O2	49.9*	62.9*	-8.4	48.3*	13.5	-42.2*
COC(=O)CNC(=O)C1Nc2ccccc2C2C=CCC12 (stereo not given)	5.9	23.1	5.1	22.4	-3.6	-13.1
c1ccc(-c2noc(CN3CCCC(OCc4ccccn4)C3)n2)cc1 (stereo not given)	3.3	1.1	0.9	-0.6	2.9	2.3
CN(C)Cc1cc(C(C)(C)C)cc(C(C)(C)C)c1O	8.4	6.8	0.2	4.8	1.4	2.3
CN(C)c1ccc(N=Cc2nc(-c3ccccc3)oc2OC(=O)c2cccc(Br)c2)cc1	-19.6	-31.8	3.0	-66.7	9.2	-43.3*
CCC(Oc1ccccc1)C(=O)Nc1ccccn1 (stereo not given)	0.8	1.6	3.1	5.6	-2.4	-34.6*
C#CCOCCOCCOCCNc1nc(N2CCN(C(=O)CCCCCCCCCCNC(=O)Cn3cc(CCCCCN)nn3)CC2)nc(N2CCN(C(=O)CCCCCCCCCCNC(=O)[C@@H]([C@H](C)O)n3cc(C)nn3)CC2)n1	1.9	2.0	25.5*	0.2	-3.3	·
CC(=O)Nc1ccccc1C(=O)C(=O)Nc1cccc(C(=O)N2CC(C)CC(C)C2)c1 (stereo not given)	7.1	4.4	5.5	0.2	0.9	-2.0
CC(C)CN(C(=O)COC(=O)c1ccc(Br)cc1)c1c(N)n(Cc2ccccc2)c(=O)[nH]c1=O	3.4	-2.1	22.0*	-1.1	-2.0	1.1
COc1ccc(OC)c(NC(=O)CCNS(=O)(=O)c2cc(Br)cnc2N)c1	6.8	1.5	-2.0	-5.4	0.9	-2.8
Cc1ccc(C)c(/C=C2\N=C(c3ccccc3F)OC2=O)c1	7.1	1.7	-0.9	3.0	0.9	-0.4
Cc1cc(N2CCCC2)ccc1/C=C1/C(=O)N(C)C(=S)N1C	-60.7	-62.2	-63.1	-125.2	30.8*	2.1
Cc1cc(-c2csc(N)n2)c(C)n1C	14.7	41.1*	-0.6	42.1*	6.7	-47.1*
COc1ccc(C2=CC3=C(Br)C(=O)C(C)(OC(=O)c4ccc(Cl)nc4)C(=O)C3=CO2)cc1 (stereo not given)	9.1	20.9	·	26.4	2.6	-30.3*
O=C1SC(SCc2ccccc2)=N/C1=C\c1ccc(C(=O)O)cc1	0.2	4.4	5.3	3.2	-1.2	-58.2*
